Test results taken from the supplement of paper PMC12494721.
Structures can show the parent of a compound that is named as a salt.

Assays:
Conditions in all cases: incubation time: 27 h, anaerobic, 37 °C;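 for the amine columns active = adjusted P below 0.05 in both replicates with a change the same way and a mean fold change under 0.8 or over 1.25; inactive = the rest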
[1] = test system: Clostridium sporogenes DSM 1664; assay: growth (OD595) fold change vs plate DMSO controls (fold change (ratio)); higher = more growth
Summary of the method: (§1)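 Absorbance at 595 nm was read after shaking the anaerobic mGAM cultures, which had grown in 96-well plates for 27 h at 37 °C. After blank subtraction and background correction against 20 µM compound solutions in water, a calibration factor of 5 gave OD values. Growth is the fold change against the median of the plate's DMSO controls. Values are the mean of 2 biological replicates, with fold changes above 1.5 set to NA.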

[2] = test system: Escherichia coli IAI1; assay: as above
Summary of the method: as §1

[3] = test system: Klebsiella aerogenes DSM 30053; assay: as above
Summary of the method: as §1

[4] = test system: Ruminococcus gnavus DSM 108212; assay: as above
Summary of the method: as §1

[5] = test system: Klebsiella aerogenes DSM 30053; assay: fold change of Histamine concentration vs plate DMSO controls (fold change (ratio)); higher = more amine produced, active = hit call of the paper (significant change in both replicates, either direction)
Summary of the method: (§2)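 In 80 µL wells, cultures of four gut bacterial strains in mGAM started at OD 0.1 before a 1:1 dilution and grew anaerobically at 37 °C for 27 h. Compounds were added to 20 µM final, except sweeteners at 50 µM final. After extraction of whole cultures with cold acetonitrile/methanol plus 0.1% formic acid and centrifugation, amines were measured by LC–triple-quadrupole MS in dynamic MRM mode against external calibration curves, with within-batch drift correction. Values give fold change over DMSO controls on the same plate, averaged across 2 biological replicates.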

[6] = test system: Clostridium sporogenes DSM 1664; assay: fold change of Tryptamine concentration vs plate DMSO controls (fold change (ratio)); higher = more amine produced, active = hit call of the paper (significant change in both replicates, either direction)
Summary of the method: as §2

[7] = test system: Ruminococcus gnavus DSM 108212; assay: as above
Summary of the method: as §2

[8] = test system: Escherichia coli IAI1; assay: fold change of Putrescine concentration vs plate DMSO controls (fold change (ratio)); higher = more amine produced, active = hit call of the paper (significant change in both replicates, either direction)
Summary of the method: as §2

[9] = test system: Klebsiella aerogenes DSM 30053; assay: as above
Summary of the method: as §2

[10] = test system: Escherichia coli IAI1; assay: fold change of Cadaverine concentration vs plate DMSO controls (fold change (ratio)); higher = more amine produced, active = hit call of the paper (significant change in both replicates, either direction)
Summary of the method: as §2

[11] = test system: Klebsiella aerogenes DSM 30053; assay: as above
Summary of the method: as §2

[12] = test system: Ruminococcus gnavus DSM 108212; assay: fold change of 2-Phenylethylamine concentration vs plate DMSO controls (fold change (ratio)); higher = more amine produced, active = hit call of the paper (significant change in both replicates, either direction)
Summary of the method: as §2

Compound	growth [1]	growth [2]	growth [3]	growth [4]	fold change of Histamine concentration [5]	fold change of Tryptamine concentration [6]	fold change of Tryptamine concentration [7]	fold change of Putrescine concentration [8]	fold change of Putrescine concentration [9]	fold change of Cadaverine concentration [10]	fold change of Cadaverine concentration [11]	fold change of 2-Phenylethylamine concentration [12]
CCN(CC)CCNC(=O)c1cc(Br)c(N)cc1OC [Bromopride] (20 µM)	0.874	1.03	1.05	1.12	1.01 (inactive)	1 (inactive)	1 (inactive)	1.02 (inactive)	0.998 (inactive)	0.967 (inactive)	1.01 (inactive)	1.02 (inactive)
Cc1[nH]cnc1CN1CCc2c(c3ccccc3n2C)C1=O [Alosetron hydrochloride] (20 µM)	1.17	0.97	1.02	1.13	0.979 (inactive)	1.04 (inactive)	0.996 (inactive)	0.971 (inactive)	1.02 (inactive)	0.945 (inactive)	1.01 (inactive)	0.975 (inactive)
CCN(CC)CCNC(=O)c1cc(Cl)c(N)cc1OC [Metoclopramide monohydrochloride] (20 µM)	1.08	1.01	1	1.13	1.03 (inactive)	0.988 (inactive)	1.02 (inactive)	0.875 (inactive)	1.03 (inactive)	0.826 (inactive)	0.998 (inactive)	1 (inactive)
CCCCCCOc1ccccc1C(N)=O [Exalamide] (20 µM)	1.34	0.997	1.03	1.23	0.934 (inactive)	0.949 (inactive)	0.95 (inactive)	0.952 (inactive)	1.01 (inactive)	1.03 (inactive)	0.997 (inactive)	0.936 (inactive)
O=C(OCC(O)CO)c1ccccc1Nc1ccnc2cc(Cl)ccc12 (stereo unspecified) [Glafenine hydrochloride] (20 µM)	1.08	0.957	0.977	0.831	1.01 (inactive)	0.965 (inactive)	1.03 (inactive)	0.998 (inactive)	0.999 (inactive)	0.998 (inactive)	1.01 (inactive)	1.04 (inactive)
C/C(=C(\CCOC(=O)c1ccccc1)SS/C(CCOC(=O)c1ccccc1)=C(/C)N(C=O)Cc1cnc(C)nc1N)N(C=O)Cc1cnc(C)nc1N [Bisbentiamine] (20 µM)	0.925	0.985	0.994	1.01	1 (inactive)	0.975 (inactive)	0.917 (inactive)	0.998 (inactive)	0.999 (inactive)	1.03 (inactive)	0.983 (inactive)	0.855 (inactive)
CCCCN(CCCC)CCCOC(=O)c1ccc(N)cc1 [Butacaine] (20 µM)	1.11	1.03	1.02	1	1.03 (inactive)	0.973 (inactive)	0.951 (inactive)	0.955 (inactive)	1.01 (inactive)	1.02 (inactive)	1 (inactive)	0.913 (inactive)
CC(C)(C)NC(=O)[C@@H]1CN(Cc2cccnc2)CCN1C[C@@H](O)C[C@@H](Cc1ccccc1)C(=O)N[C@H]1c2ccccc2C[C@H]1O [Indinavir sulfate] (20 µM)	1.29	1.01	1.04	0.985	0.966 (inactive)	1.04 (inactive)	1.05 (inactive)	1.02 (inactive)	1.03 (inactive)	1.05 (inactive)	1 (inactive)	1.02 (inactive)
CN1CCC(=C2c3ccccc3Sc3ccccc32)CC1 [Pimethixene maleate] (20 µM)	1.13	0.985	0.967	1.26	1.02 (inactive)	1.01 (inactive)	0.87 (inactive)	0.974 (inactive)	0.991 (inactive)	1.02 (inactive)	0.993 (inactive)	0.865 (inactive)
N=C(N)NCCN1CCCCCCC1 [Guanethidine sulfate] (20 µM)	1.13	0.988	1.1	0.933	0.834 (inactive)	1.07 (inactive)	1.1 (inactive)	0.97 (inactive)	0.953 (inactive)	0.9 (inactive)	1.04 (inactive)	1.11 (inactive)
CCOC(=O)n1ccn(C)c1=S [Carbimazole] (20 µM)	0.973	1.11	0.979	1.08	1.04 (inactive)	0.937 (inactive)	1.01 (inactive)	1.09 (inactive)	1.03 (inactive)	0.98 (inactive)	1 (inactive)	1.01 (inactive)
S=C([S-])NCCNC(=S)[S-].S=C([S-])NCCNC(=S)[S-].[Mn+2].[Zn+2] (20 µM)	0.889	0.959	0.994	1.01	0.985 (inactive)	1.14 (inactive)	1.12 (inactive)	1.02 (inactive)	0.852 (inactive)	0.85 (inactive)	1.07 (inactive)	1.21 (inactive)
CCCCC(O)c1ccccc1 (stereo unspecified) [Fenipentol] (20 µM)	0.995	1.05	1.03	0.948	0.969 (inactive)	0.989 (inactive)	1.01 (inactive)	1.01 (inactive)	0.987 (inactive)	1.03 (inactive)	1.01 (inactive)	1.04 (inactive)
CC(=O)O[C@H]1C[C@@H]2CC[C@@H]3[C@H](CC[C@@]4(C)[C@H]3C[C@H]([N+]3(C)CCCCC3)[C@@H]4OC(C)=O)[C@@]2(C)C[C@@H]1N1CCCCC1 [Vecuronium bromide] (20 µM)	0.99	0.99	1.01	0.872	1.04 (inactive)	1.01 (inactive)	0.967 (inactive)	0.872 (inactive)	1 (inactive)	0.992 (inactive)	0.992 (inactive)	1.03 (inactive)
COC(=O)[C@H](c1ccccc1Cl)N1CCc2sccc2C1 [Clopidogrel] (20 µM)	1.01	1.25	0.982	0.969	1.06 (inactive)	0.986 (inactive)	0.963 (inactive)	1.23 (inactive)	1.02 (inactive)	0.975 (inactive)	0.996 (inactive)	0.941 (inactive)
CN(C)CCCSC(=N)N [Dimaprit dihydrochloride] (20 µM)	1.04	1.04	1.02	1.03	0.939 (inactive)	0.955 (inactive)	1.07 (inactive)	1 (inactive)	0.996 (inactive)	0.998 (inactive)	0.993 (inactive)	1.07 (inactive)
CCOC(=O)[C@H](CCc1ccccc1)N[C@H]1CS[C@H](c2cccs2)CN(CC(=O)O)C1=O [Temocapril hydrochloride] (20 µM)	1.1	1.05	1.08	1.05	0.959 (inactive)	0.989 (inactive)	0.991 (inactive)	0.997 (inactive)	1.03 (inactive)	1.04 (inactive)	1.01 (inactive)	1.01 (inactive)
CN(C)CCCN1c2ccccc2Sc2ccc(Cl)cc21 [Chlorpromazine hydrochloride] (20 µM)	0.986	1.21	1.03	1.29	0.88 (inactive)	1.06 (inactive)	0.908 (inactive)	1.14 (inactive)	0.959 (inactive)	0.934 (inactive)	1.01 (inactive)	0.935 (inactive)
CC(C)(C)c1ccc(C(=O)CCCN2CCC(OC(c3ccccc3)c3ccccc3)CC2)cc1 [Ebastine] (20 µM)	1.13	1	1.01	0.852	1.02 (inactive)	0.991 (inactive)	0.856 (inactive)	1.02 (inactive)	1 (inactive)	1.01 (inactive)	0.983 (inactive)	1.02 (inactive)
CC(C(=O)O)c1ccc(C(=O)c2ccccc2)s1 (stereo unspecified) [Tiaprofenic acid] (20 µM)	0.955	1.1	0.987	1.16	0.995 (inactive)	0.993 (inactive)	1.04 (inactive)	1.08 (inactive)	1.01 (inactive)	0.966 (inactive)	0.988 (inactive)	1.07 (inactive)
CN1CCN(C2=Nc3ccccc3Oc3ccc(Cl)cc32)CC1 [Loxapine succinate] (20 µM)	1.12	1.04	1.04	1.4	0.932 (inactive)	1.04 (inactive)	0.962 (inactive)	0.998 (inactive)	1 (inactive)	1.01 (inactive)	1.02 (inactive)	0.973 (inactive)
CCOC(=O)[N-]c1c[n+](N2CCOCC2)no1 [Molsidomine] (20 µM)	0.839	1.04	0.98	0.196	1.03 (inactive)	1.19 (inactive)	0.153 (active)	0.994 (inactive)	1.02 (inactive)	0.951 (inactive)	1 (inactive)	0.14 (active)
CCOC(=O)O[C@]1(C(=O)COC(=O)CC)CC[C@H]2[C@@H]3CCC4=CC(=O)C=C[C@]4(C)[C@H]3[C@@H](O)C[C@@]21C [Prednicarbate] (20 µM)	1.04	1.09	1.01	0.865	1.02 (inactive)	0.97 (inactive)	1.2 (inactive)	0.941 (inactive)	1.03 (inactive)	1.01 (inactive)	1.12 (inactive)	1.41 (inactive)
